The list shows a part of the results. No count for the full screen is at hand.
Molecular target: furin, P09958
Assay: furin cleavage Z-score vs untreated control; higher = more cleavage, active = 3.5 or more, inactive = 1 or less, 8 variable residues between constant flanks
Method: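 Multiplexed peptide-cDNA fusion cleavage assay. 8-mer variable peptides flanked by constant Cys-Ala (N-term) and Ala-Gly-Asn-Ala-Ser-Ala-Ser-Ala (C-term) and conjugated to a cDNA oligonucleotide were bead-immobilised via the N-terminus. They were treated with purified furin at a 1:10 enzyme:substrate ratio in 50 mM HEPES pH 7.5, 1 mM CaCl2, 100 mM NaCl for 7.5, 15 or 30 min. Released cDNA was counted by next-generation sequencing, and log counts versus no-furin controls were lowess-adjusted and converted to robust Z-scores.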

furin, P09958, sequence (P09958 whole entry): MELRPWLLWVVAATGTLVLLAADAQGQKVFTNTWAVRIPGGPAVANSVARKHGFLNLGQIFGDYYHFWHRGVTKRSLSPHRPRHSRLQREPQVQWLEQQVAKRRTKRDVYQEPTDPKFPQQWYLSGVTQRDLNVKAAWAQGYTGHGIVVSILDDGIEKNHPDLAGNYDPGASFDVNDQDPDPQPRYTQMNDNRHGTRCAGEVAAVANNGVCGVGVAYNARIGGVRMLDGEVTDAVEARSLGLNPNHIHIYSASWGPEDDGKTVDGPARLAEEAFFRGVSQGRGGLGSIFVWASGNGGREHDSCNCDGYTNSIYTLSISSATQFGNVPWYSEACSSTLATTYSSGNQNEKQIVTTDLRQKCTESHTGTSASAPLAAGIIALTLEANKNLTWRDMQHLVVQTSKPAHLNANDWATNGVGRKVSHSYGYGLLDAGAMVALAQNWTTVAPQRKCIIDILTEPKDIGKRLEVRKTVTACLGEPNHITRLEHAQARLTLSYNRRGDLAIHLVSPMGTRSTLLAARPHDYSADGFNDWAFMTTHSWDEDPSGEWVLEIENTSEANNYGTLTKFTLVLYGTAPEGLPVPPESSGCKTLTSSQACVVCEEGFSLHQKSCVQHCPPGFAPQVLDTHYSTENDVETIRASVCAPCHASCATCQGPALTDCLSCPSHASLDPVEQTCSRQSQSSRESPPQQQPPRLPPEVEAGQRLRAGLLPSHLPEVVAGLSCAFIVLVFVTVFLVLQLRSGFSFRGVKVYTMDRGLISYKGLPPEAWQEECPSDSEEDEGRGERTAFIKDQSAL

Sequence | furin cleavage Z-score (7.5 min) | furin cleavage Z-score (15 min) | furin cleavage Z-score (30 min)
CAGFLRKRREAGNASASA [FS-426] | 11.1 (active) | 11.2 (active) | 8.58 (active)
CAYPKRSAGEAGNASASA [FS-2117] | -0.54 (inactive) | -0.564 (inactive) | 0.202 (inactive)
CAWQRRQRRGAGNASASA [FS-896] | 6 (active) | 6.49 (active) | 5.96 (active)
CAPPRRQRRGAGNASASA [FS-1050] | 0.924 (inactive) | 0.828 (inactive) | 1.23
CAKWLRFIRGAGNASASA [FS-1022] | 2.09 | 0.354 (inactive) | 3.09
CANCLRQRRGAGNASASA [FS-465] | -0.759 (inactive) | -0.337 (inactive) | -0.511 (inactive)
CALNNRQIRGAGNASASA [FS-1136] | 3.62 (active) | 5.07 (active) | 5.04 (active)
CADGNRQVRGAGNASASA [FS-981] | 0.00638 (inactive) | -1.04 (inactive) | 0.17 (inactive)
CATKNRQRRGAGNASASA [FS-1094] | 6.87 (active) | 7.34 (active) | 5.71 (active)
CAMVVTSTWVAGNASASA [HC2146] | -1.12 (inactive) | -1.84 (inactive) | -2.22 (inactive)
CAIGTVLDQAAGNASASA [HC825] | -1.51 (inactive) | -1.57 (inactive) | -0.129 (inactive)
CARHKRLSYQAGNASASA [FS-3255] | -1.36 (inactive) | -0.609 (inactive) | 1.23
CARQKKGVVPAGNASASA [FS-2749] | 0.952 (inactive) | -0.837 (inactive) | -1.72 (inactive)
CARHKRQSGVAGNASASA [FS-2211] | 5.97 (active) | 7.29 (active) | 6.66 (active)
CARQKRDPAFAGNASASA [FS-2289] | 2.9 | 3.65 (active) | 5.36 (active)
CARRKRDWVIAGNASASA [FS-2778] | 3.18 | 5.46 (active) | 8.57 (active)
CARQKRDWIWAGNASASA [FS-2751] | 3.51 (active) | 5.26 (active) | 8.38 (active)

Sequence | furin cleavage Z-score (7.5 min) | furin cleavage Z-score (15 min) | furin cleavage Z-score (30 min)
CARRCRASGVAGNASASA [HC1509] | -1.17 (inactive) | -0.493 (inactive) | -0.69 (inactive)
CARQKRGWMWAGNASASA [FS-2169] | -0.547 (inactive) | 2.65 | 3
CARSKRRWVIAGNASASA [FS-2812] | -0.553 (inactive) | -0.688 (inactive) | 0.146 (inactive)
CACLEVVTSTAGNASASA [HC2280] | -1.07 (inactive) | -0.98 (inactive) | 0.458 (inactive)
CAARLLARGGAGNASASA [HC1625] | -1.06 (inactive) | -1.7 (inactive) | -0.871 (inactive)
CAQTASRQAEAGNASASA [HC1029] | 1.23 | 0.0169 (inactive) | -0.455 (inactive)
CAGVRTITTGAGNASASA [HC801] | 0.457 (inactive) | -0.157 (inactive) | -1.39 (inactive)
CASTPCSIHLAGNASASA [HC2524] | -0.158 (inactive) | 0.385 (inactive) | 1.12
CATAPCSGSWAGNASASA [HC1843] | -0.496 (inactive) | -0.615 (inactive) | -1.22 (inactive)
CARQKRDWVIAGNASASA [FS-2586] | 2.07 | 4.34 (active) | 6.74 (active)
CARQKRLFCRAGNASASA [FS-2755] | -1.26 (inactive) | 0.165 (inactive) | 0.958 (inactive)
CARQKRFVLSAGNASASA [FU6] | 5.85 (active) | 4.21 (active) | 6.95 (active)
CARHKRDWVVAGNASASA [FS-2677] | 4.03 (active) | 1.73 | 8.28 (active)
CARYSRGVLSAGNASASA [FS-2113] | 0.374 (inactive) | 0.104 (inactive) | 0.696 (inactive)
CARHERDAGVAGNASASA [FS-1822] | 0.322 (inactive) | 0.612 (inactive) | -0.236 (inactive)
CARQKRDTTHAGNASASA [FS-2750] | 12.5 (active) | 13.1 (active) | 9.68 (active)
CARQKRFVLSAGNASASA [FS-2444] | 4.98 (active) | 5.66 (active) | 7.27 (active)

Source: the supplement of paper PMC3545927
